In PubChem BioAssay (Tox21):
Values joined by “and” are separate entries in the source; they are usually repeats but may differ in a detail not shown here. Identical values can stand only once. Records with an inconclusive call do not appear. Where a call stands in place of a potency, no number is given. Where a structure was tested more than once in an assay, its records may differ in their call. Active and inactive are the calls of the source. Calls come from the whole dose curve; as a rule, active = well fitted cell-killing curve with a large enough effect in the repeat runs; inconclusive = weak or mixed curves, or effect the other way; inactive = flat fitted curve, though single readings scatter.
Potency is the fitted concentration of half-maximal effect.

Assay: Caspase-3/7 induction in HepG2 cells by small molecules, qHTS cell viability counter screen (AID 1346981); note: nearly all actives have a fitted effect of over 30% in size
Conditions: CellTiter-Fluor fluorescence, 17 h; series mostly up to 92.4 µM; activity change, negative = cytotoxicity: at the top concentration
Source text: U.S. Tox21 Program National Center for Advancing Translational Sciences [NCATS] NIH Chemical Genomics Center [NCGC] U.S. Environmental Protection Agency [EPA] National Institutes of Environmental Health Sciences [NIEHS] National Toxicology Program [NTP] U.S. Food and Drug Administration [FDA] Tox21 Assay Overview: Apoptosis is a process of programmed cell death and plays a central role in the development of multicellular organisms. It is a highly regulated process and induces cell death by activating caspases, which are the members of cysteine aspartic acid-specific protease (caspase) family. Caspases involved in apoptosis are classified by their mechanism of action as initiator caspases (caspase-2, -8, -9 and -10) and executioner caspases (caspase-3, -6, and -7). Inhibition of apoptosis results in number of cancers, autoimmune diseases, inflammatory diseases and viral infection. To identify small molecule compounds that induce apoptosis, a homogeneous, luminescent Caspase-Glo 3/7 assay was used. Wild type HepG2 cells were used to screen Tox21 libraries for identifying caspase-3/7 activity inducers. Also cytotoxicity of the compounds was tested in parallel by measuring the cell viability using CellTiter-Fluor assay system in the same wells.
Tox21 Assay Protocol Summary: HepG2 cells were dispensed at 2,000 per well in 5uL of culture medium into white solid bottom 1536-well plates (Corning Life Sciences, Corning, NY) using a Multidrop Combi (Thermo Scientific, Waltham, MA) dispenser. The assay plates were incubated at 37 C and 5% CO2 for 5hr, and then 23nL of compounds dissolved in DMSO and positive control were transferred using a Pintool station ([…], San Diego, CA). The assay plates were incubated at 37C and 5% CO2 for 17hr. For cytotoxicity read, after 16hr incubation at 37C, 1uL CellTiter-Fluor reagent (Promega Corporation, Madison, WI) was added to each well of the assay plates using Flying Reagent Dispenser (FRD, Aurora Discovery, San Diego, CA). After 1hr incubation at 37C and 5% CO2, the fluorescence signal was quantified using a ViewLux plate reader (PerkinElmer, Shelton, CT).
In the case of `C/C=C/C(=O)N(CC)c1ccccc1C`, the Potency is reported as “inactive”. With `CC/C(=C(/CC)c1ccc(O)cc1)c1ccc(O)cc1` the “activity change, negative = cytotoxicity” value was -8.28% [at 42.5 µM] (inactive). With `COC(=O)C(C)Oc1ccc(Oc2ncc(C(F)(F)F)cc2Cl)cc1` (stereo not given) the Potency was “inactive”. With `COc1cc([C@H]2Oc3cc([C@H]4Oc5cc(O)cc(O)c5C(=O)[C@@H]4O)ccc3O[C@@H]2CO)ccc1O` the Potency was 60.9 µM (active) and inactive. With `C=C[Si](OCCOC)(OCCOC)OCCOC` the Potency was “inactive”. For `NC[C@H](O)c1ccc(O)c(O)c1`, the Potency was “inactive”. For `O=C(O)CCCC(=O)O`, the Potency was “inactive”. For `C=C[C@@]1(C)CC(=O)[C@]2(O)[C@@]3(C)[C@@H](O)CCC(C)(C)[C@@H]3[C@H](O)[C@H](OC(C)=O)[C@@]2(C)O1`, the Potency was “inactive”. In the case of `CC(C)(C)c1cccc(C(C)(C)C)c1O`, the “activity change, negative = cytotoxicity” value is reported as 1.69% (inactive). With `CCO[Si](CCCNC(N)=O)(OCC)OCC` the Potency was “inactive”. With `C=C1C[C@H]2[C@@H]3C=C(C)C4=CC(=O)CC[C@]4(C)[C@H]3CC[C@]2(C)[C@@]1(OC(C)=O)C(C)=O` the Potency was “inactive”. For `CN(C)C`, the Potency was “inactive”. For `NCCOCCO`, the Potency was “inactive”. With `CC(=O)[C@H]1CC[C@H]2[C@@H]3CC=C4C[C@@H](O)CC[C@]4(C)[C@H]3CC[C@]12C` the Potency was “inactive”. In the case of `CN(C)CCCN1c2ccccc2Sc2ccc(Cl)cc21`, the Potency is reported as 61.1 µM (active) and 29.8 µM (active). In the case of `Cc1cccc(Nc2ccccc2C(=O)O)c1C`, the Potency is reported as “inactive”. In the case of `Cc1ccc([N+](=O)[O-])c(C)c1`, the “activity change, negative = cytotoxicity” value is reported as -0.323% (inactive). For `Nc1cc([N+](=O)[O-])ccc1C(=O)O`, the “activity change, negative = cytotoxicity” value was -4.19% (inactive). With `CC(=O)[C@@]1(O)CC[C@H]2[C@@H]3C[C@H](C)C4=CC(=O)C=C[C@]4(C)[C@@]3(F)[C@@H](O)C[C@@]21C` the Potency was “inactive”. In the case of `NCCS(=O)(=O)O`, the “activity change, negative = cytotoxicity” value is reported as 3.72% [at 42.5 µM] (inactive). For `CC(=O)O[C@]1(C(C)=O)CC[C@H]2[C@@H]3C=C(C)C4=CC(=O)CC[C@]4(C)[C@H]3CC[C@@]21C`, the “activity change, negative = cytotoxicity” value was -0.621% [at 42.5 µM] (inactive). With `Nc1cc(Cl)c(N)c(Cl)c1` the Potency was “inactive”. In the case of `CC(C)=CCO`, the Potency is reported as “inactive”. With `C[C@]12C=CC(=O)C=C1CC[C@H]1[C@@H]3C[C@@H](O)[C@](O)(C(=O)CO)[C@@]3(C)C[C@H](O)[C@@]12F` the Potency was “inactive”. In the case of `CC1(C)NC(=O)N(c2ccc([N+](=O)[O-])c(C(F)(F)F)c2)C1=O`, the “activity change, negative = cytotoxicity” value is reported as -0.561% [at 42.5 µM] (inactive). For `Cc1ccc(C(C)(C)C)cc1`, the Potency was “inactive”. With `C=CC(=O)OCCCC` the Potency was “inactive”. In the case of `OCCNCCO`, the Potency is reported as “inactive”. With `OC[C@H]1O[C@@H]2O[C@H]3[C@H](O)[C@@H](O)[C@@H](O[C@H]4[C@H](O)[C@@H](O)[C@@H](O[C@H]5[C@H](O)[C@@H](O)[C@@H](O[C@H]6[C@H](O)[C@@H](O)[C@@H](O[C@H]7[C@H](O)[C@@H](O)[C@@H](O[C@H]1[C@H](O)[C@H]2O)O[C@@H]7CO)O[C@@H]6CO)O[C@@H]5CO)O[C@@H]4CO)O[C@@H]3CO` the Potency was “inactive”. For `CC(=O)Oc1c(C)c(C)c2c(c1C)CC[C@@](C)(CCC[C@H](C)CCC[C@H](C)CCCC(C)C)O2`, the Potency was “inactive”. For `CC/C=C\C/C=C\C/C=C\CCCCCCCC(=O)O`, the “activity change, negative = cytotoxicity” value was -1.55% (inactive). For `C=CN1CCCC1=O`, the Potency was “inactive”. For `CCCCCCC(C)O` (stereo not given), the Potency was “inactive”. For `CCC(=O)O[C@H]1[C@H](O[C@@H]2[C@@H](C)[C@H](O[C@H]3C[C@@](C)(OC)[C@@H](O)[C@H](C)O3)[C@@H](C)C(=O)O[C@H](CC)[C@@](C)(O)[C@H](O)[C@@H](C)C(=O)[C@H](C)C[C@@]2(C)O)O[C@H](C)C[C@@H]1N(C)C`, the “activity change, negative = cytotoxicity” value was -3.09% [at 42.5 µM] (inactive). For `CC(C)(Oc1ccc(Cl)cc1)C(=O)O`, the Potency was “inactive”. For `COCCOCCOCCO`, the Potency was “inactive”. In the case of `IC(I)I`, the Potency is reported as “inactive”. For `CC[C@]12CCCN3CCc4c(n(c5ccccc45)[C@@](O)(C(=O)OC)C1)[C@@H]32`, the Potency was “inactive”. For `CCCCCC=O`, the Potency was “inactive”. In the case of `Nc1ccc2c(O)cc(S(=O)(=O)O)cc2c1`, the Potency is reported as 27.3 µM (active) and 21.7 µM (active).
